Assay outcomes (PubChem)
Pf apPOL block – Pf-apPOL DNA polymerase inhibition | actives 0.25% (n = 210,000) | inhibition, % at 10 µM | AID 1794808 | Recombinant Pf-apPOL, molecular beacon fluorescence, 1.5 h
mHTT-CaM PPI inh – mHTT-calmodulin interaction abrogation; P42858; AlphaScreen His-mHTT/GST-CaM binding, luminescence; inhibition, % at 15 µM; actives 3.6% (n = 190,000); AID 1671202
Each line names hits and unclear results; the compound was inactive in the other large screens; ! = a repeat was not active. The list is not random: actives were taken first. Their share in the collection is about 3.6%. Cut-off read from the data, not from the text of the source: active = inhibition above about 50%; inactive = the rest.

O=C1CC(c2ccco2)Sc2ccccc2N1Cc1cccc(F)c1 (configuration not stated)	none
COc1ccc(CN(CCC(c2ccc3c(c2)OCO3)c2ccccc2OC)C(C)=O)cc1 (configuration not stated)	mHTT-CaM PPI inh 53
COc1ccc2nc(NC(=O)C3CC(=O)N(c4cccc(NC(C)=O)c4)C3)sc2c1 (configuration not stated)	none
O=C(NNc1ncccc1-n1cccc1)Nc1ccc(OC(F)(F)F)cc1	none (no result: mHTT-CaM PPI inh)
CC(C)C(=O)Nc1ccc(C2(C(=O)N3CCN(c4ccccc4)CC3)CCCCC2)cc1	mHTT-CaM PPI inh 50.8
N=c1c(C(=O)NCc2ccco2)cc2c(=O)n3ccccc3nc2n1Cc1cccnc1	none
C=CCN1C(=O)C(O)(CC(=O)c2ccc3c(c2)CCCC3)c2ccccc21 (configuration not stated)	mHTT-CaM PPI inh 57
COc1ccc(-n2nc3c(c2NC(=O)CCC2CCCCC2)CS(=O)C3)cc1 (configuration not stated)	none
O=C(CN1C(=O)C(c2ccccc2)=NC12CCCCCC2)Nc1ccc(Cl)cc1	mHTT-CaM PPI inh 100
N#Cc1c(SCC(=O)C23CC4CC(CC(C4)C2)C3)sc2c(O)cc(=O)[nH]c12	none (no result: Pf apPOL block)
C=CCc1cccc2cc(C(=O)Nc3ccc(C)c(Cl)c3)c(=O)oc12	none
COc1ccc(C(=O)NC(c2ccc([N+](=O)[O-])cc2)c2cc(Cl)c3cccnc3c2O)cc1 (configuration not stated)	none
O=S(=O)(Cc1ccccc1)N1CCC(n2c(-c3ccco3)nc3cccnc32)C1 (configuration not stated)	none
CC(C)(C)n1nc2c(c1NC(=O)/C=C/c1ccccc1)CSC2	mHTT-CaM PPI inh 98.0
COc1cccc(OC)c1C(=O)Nc1ccc(C(C)C)cc1	none
CCOc1ccccc1NS(=O)(=O)c1cc(C)ccc1OC	none
COc1cc2c(cc1N)OCO2	mHTT-CaM PPI inh 54 (no result: Pf apPOL block)
O=c1ccc(-c2ccc(F)cc2)nn1CCc1nc(-c2cccc(Br)c2)no1	mHTT-CaM PPI inh 56.5
C/C(=C1/C(=O)N(c2ccc([N+](=O)[O-])cc2)N=C1c1ccccc1)N(C)C	mHTT-CaM PPI inh 53.3
Cc1nn(C(=O)C(C)N2C(=O)c3ccccc3C2=O)c(C)c1Br (configuration not stated)	none
N#C/C(=C\c1cc2c(cc1Br)OCO2)c1ccc([N+](=O)[O-])cc1	none
CCOc1cc(/C=C2\SC(=N)NC2=O)ccc1OCc1ccc(F)cc1	mHTT-CaM PPI inh 60.0
CCc1ccc(CNC(=O)c2cn3c(n2)COCC3)cc1	none
COc1cccc(CN2CCc3c(cc(C(=O)NC(C)C)n3C)C2)c1	none
O=c1ccc(-c2ccc(F)cc2)nn1CCc1nc(-c2ccccc2Cl)no1	none
O=C(NCc1ccccc1)c1cccc(NC(=O)c2ccccc2)c1	none
COc1ccc(C2C3CCCC=C3C(C#N)=C(N)C2(C#N)C#N)cc1 (configuration not stated)	none
CCC(=O)NCc1nc2c(n1CC)CN(C(=O)c1ccccc1F)CC2	none
CCN(CC)C(=O)CC(c1cc(OC)c(OC)c(OC)c1)c1c(OC)cc(OC)c2c(-c3ccccc3)cc(=O)oc12 (configuration not stated)	mHTT-CaM PPI inh 69
COc1ccc(Nc2cc(-n3cccn3)ncn2)cc1	none
COc1cc2c(cc1OC)CN(Cc1cc(Cl)ccc1O)CC2	none
Cc1oc2cc(OC(=O)C(C)(C)C)ccc2c(=O)c1-c1ccccc1	none
O=C(NCc1ccc(Cl)cc1)c1ccc(N2CC3CC(C2)c2cccc(=O)n2C3)c([N+](=O)[O-])c1 (configuration not stated)	mHTT-CaM PPI inh 59
O=C(Nc1cnc(-c2cccc(Cl)c2)nc1)c1ccccc1Cl	none
O=C(NCCSc1c[nH]c2ccccc12)c1ccc(Cl)cc1	none
O=c1c2ccccc2c(-c2ccc(F)cc2)nn1-c1cc(N2CCOCC2)ccc1[N+](=O)[O-]	none
O=C1NC(c2ccccn2)Nc2sc3c(c21)CCC3 (configuration not stated)	mHTT-CaM PPI inh 69
CC(C)(C)OC(=O)COc1ccc2c(c1)OC(=CC1=Cc3ccccc3OC1)C2=O	none
CCn1cnc2cc(NCc3ccc(N(C)C)cc3)ccc21	none
CCOc1ccc(N=C2S/C(=C/c3ccc(N(C)C)cc3)C(=O)N2CC)cc1	none
Cc1ccc(NC(=O)Cn2nc(N3CCCCCC3)c3ccccc3c2=O)cc1C	none
O=C(NCC(c1ccsc1)N1CCc2ccccc2C1)C(=O)Nc1ccon1 (configuration not stated)	none
COc1ccc(N2CCN(/C(=N/O)c3nonc3N)CC2)c([N+](=O)[O-])c1	none
O=C(CCn1ccc(=O)[nH]c1=O)N1CC(c2nc(Cc3ccccc3)no2)C1	none
Cc1c(CCCN)c2ccccc2n1-c1ccccc1	mHTT-CaM PPI inh 50.1
CC1CCN(C(=O)C2CC(=O)N(CCc3c[nH]c4ccc(F)cc34)C2)CC1 (configuration not stated)	none
Cc1cccc(C(=O)Nc2ccc(I)cc2)c1	Pf apPOL block 77
COc1cc(Cl)c(C)cc1NC(=O)C1c2ccccc2C(=O)N2CCc3ccccc3C12 (configuration not stated)	mHTT-CaM PPI inh 54
CC1CCN(C(=O)c2ccc(-c3cccnc3)nc2)CC1	none
CC(=O)c1c(C(C)=O)c(C)n(CCc2c[nH]c3ccccc23)c1C	none
O=C1c2ccccc2C(=O)c2c(NC3CCCCC3)ccc(NC3CCCCC3)c21	none (no result: mHTT-CaM PPI inh)
Cc1ccc(NC(NC(=O)Nc2ccccc2)C(Cl)(Cl)Cl)cc1 (configuration not stated)	mHTT-CaM PPI inh 85.0
CN(C)C(=O)c1ccc(N2CCNC(c3ccccc3)C2)nc1 (configuration not stated)	none
COc1ccc(NC(=O)c2cc3c(n2C)CCN(Cc2ccc(F)cc2)C3)cc1	mHTT-CaM PPI inh 99
CCOc1cccc(C(=O)N2CCCCC2CCN2CCCCC2)c1 (configuration not stated)	none
NC(=O)CNC(=O)C1CCCc2c1[nH]c1ccc(Cl)cc21 (configuration not stated)	none
O=C(Nc1ccc2c(c1)OCO2)c1ccccc1Cl	none
Cc1cc(C)c(C)c(OCC(O)CN2C(C)(C)CC(O)CC2(C)C)c1 (configuration not stated)	none
COc1cc2c(cc1OC)CN(Cc1ccc(C)s1)CC2	none
Cc1ccc(C(=O)N2CCc3sc(C(=O)N4CCCC4)cc3C2)cc1	none
Oc1c(C=Nc2ccc(Br)cc2)[nH]c2ccc(Br)c(Cl)c12	mHTT-CaM PPI inh 58.0
COc1ccc(-c2cc3c(c4c2ccn4C)C2CCC3C2)cc1F (configuration not stated)	none
Cc1ccc(O)c(-c2cc(-c3ccccc3)n[nH]2)c1	mHTT-CaM PPI inh 74
COc1cccc2ccc(C=C3Oc4cc(O)ccc4C3=O)nc12	Pf apPOL block 62
COc1ccc(C=C2Oc3c(ccc(O)c3CN3CCCC(C)C3)C2=O)c(OC)c1OC (configuration not stated)	none
Cc1ccccc1CNc1ccc2cn[nH]c2c1	mHTT-CaM PPI inh 62
Cc1ccc(-n2cnc3cc(C(=O)NCc4ccco4)ccc32)cc1Cl	mHTT-CaM PPI inh 79
CCCCn1c(=N)c(S(=O)(=O)c2ccc(C)cc2)cc2c(=O)n3cccc(C)c3nc21	none
COc1ccc(CNc2cccc(F)c2)cc1Br	none
CCCCC[C@H](C)N1C[C@@H](COCc2ccccc2)Oc2cc(N3CC[C@@H](O)C3)ccc2S1(=O)=O	mHTT-CaM PPI inh 74
